Assay results published in PubChem BioAssay (EPA / NIEHS).
Results filed as inconclusive are left out. Activity calls are given as the source filed them. How the source made its calls, unless noted: active means hit-call score of the fitted dose curve at least 0.9, where 1 is the maximum; inconclusive means response in the unintended direction; inactive means score below 0.9.

Key:
[1] = Tanguay_ZF_120hpf_SWIM_legacy: (Legacy) Oregon State University Tanguay Lab 120 Hour Post-fertilization zebrafish Assay for Swim Bladder Malformation (AID 2283654);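 further: swim bladder malformation in each larva scored yes or no under brightfield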
How it was run: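 Dechorionated Tropical 5D wild-type embryos, placed singly from 6 hpf, were statically exposed at 28C to 120 hpf with 0.64% DMSO final; swim bladder malformation was scored present/absent by brightfield microscopy, gain of signal relative to DMSO controls.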

[2] = Tanguay_ZF_120hpf_TRUN_legacy: (Legacy) Oregon State University Tanguay Lab 120 Hour Post-fertilization zebrafish Assay for Truncated Body (AID 2283655)
How it was run: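 Tropical 5D wild-type embryos, dechorionated with pronase at 4 hpf, were placed singly in wells at 6 hpf and statically exposed at 28C until 120 hpf, final DMSO 0.64%. Truncated body was scored present/absent by brightfield microscopy.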

[3] = Tanguay_ZF_120hpf_NC_legacy: (Legacy) Oregon State University Tanguay Lab 120 Hour Post-fertilization zebrafish Assay for Notochord and Tail Malformation (AID 2283656)
How it was run: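 Dechorionated Tropical 5D wild-type zebrafish embryos, one per well from 6 hpf, statically exposed to 120 hpf at 28C in 0.64% DMSO final. Notochord distortion scored present/absent by brightfield; dead embryos excluded.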

[4] = Tanguay_ZF_120hpf_TR_legacy: (Legacy) Oregon State University Tanguay Lab 120 Hour Post-fertilization zebrafish Assay for Touch Response (AID 2283667)
How it was run: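 Tropical 5D wild-type zebrafish embryos were exposed statically in sealed, foil-covered plates at 28C until 120 hpf, with 0.64% (vol/vol) final DMSO. Touch response was scored as present or absent; embryos that died were not scored.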

[5] = tested on: Thyroperoxidase (TPO), gene 54314; experiment: CCTE_Simmons_AUR_rTPO: CCTE's Amplex UltraRed Assay for Thyroperoxidase (TPO) Inhibition, Simmons Lab (AID 2283662);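 on AC50: potency for loss of signal meaning inhibition of peroxidase activity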
How it was run: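 Rat thyroid microsomal TPO + 25 uM AUR in 200 mM K phosphate; cpd 5 nM–87.5 uM [final], 8 conc, 0.5% DMSO; 300 uM H2O2 starts rxn; 37C dark 30 min; endpoint FI 544/590 nm; n=3.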

[6] = CCTE_Simmons_CellTiterGLO_HEK293T: Viability Assessment in CCTE's Assays for Thyroperoxidase (TPO) Inhibition, Simmons Lab (AID 2283665);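 on AC50: cells exposed to compound for 24 h before readout; actives reduce ATP signal below DMSO vehicle meaning cytotoxicity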
How it was run: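 HEK293T cells in DMEM with 1% FBS, dosed 24 h at 37C with 8 concentrations, 5 nM–87.5 uM final, 0.5% DMSO. ATP measured by CellTiter Glo luminescence; loss of signal vs DMSO, three biological replicates.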

[7] = read-out: solute carrier (SLC10A1), SLC10A1 (gene 6554); experiment: LTEA_HepaRG_SLC10A1: Life Technologies and Expression Analysis (LTEA) Assay for solute carrier (SLC10A1) using HepaRG (AID 2283657; active means hit-call score of the fitted dose curve at least 0.9, where 1 is the maximum; inactive means score below 0.9); settings: mRNA level, 48 h; actives raise or lower the signal
How it was run: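 Differentiated HepaRG cells were plated 48 h, then exposed in serum-free induction medium for 48 h to 8 concentrations (top 100 uM, half-log steps, 0.5% DMSO). SLC10A1 mRNA was quantified by qRT-PCR normalized to ACTB, GAPDH, POLR2A; bidirectional fit versus DMSO.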

[8] = read-out: matrix metalloproteinase-1 (MMP1), MMP1 (gene 4312); experiment: LTEA_HepaRG_MMP1: Life Technologies and Expression Analysis (LTEA) Assay for matrix metalloproteinase-1 (MMP1) using HepaRG (AID 2283658; active means hit-call score of the fitted dose curve at least 0.9, where 1 is the maximum; inactive means score below 0.9); settings: mRNA level, 48 h; actives raise or lower the signal
How it was run: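 Differentiated HepaRG cells, plated 48 h then switched to serum-free induction medium, were exposed in duplicate for 48 h to eight half-log concentrations up to 100 uM in 0.5% DMSO; MMP1 mRNA measured by qRT-PCR, normalized to ACTB, GAPDH, POLR2A.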

[9] = read-out: Cytochrome P450 (CYP24A1_1), CYP24A1 (gene 1591); experiment: LTEA_HepaRG_CYP24A1_1: Life Technologies and Expression Analysis (LTEA) Assay for Cytochrome P450 (CYP24A1_1) using HepaRG (AID 2283671; active means hit-call score of the fitted dose curve at least 0.9, where 1 is the maximum; inactive means score below 0.9); settings: mRNA level, 48 h; actives raise or lower the signal
How it was run: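 HepaRG, 48 h exposure, 8-pt half-log series from 100 uM in 0.5% DMSO, duplicates. Readout: TaqMan qRT-PCR of CYP24A1 mRNA, housekeeping-normalized (ACTB/GAPDH/POLR2A). Bidirectional curve fit vs DMSO baseline.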

[10] = read-out: ABC Transporter (ABCB1), ABCB1 (gene 5243); experiment: CLD_ABCB1_6hr: CellzDirect (CLD) Gene Expression Assay for ABC Transporter (ABCB1) at 6 hours (AID 2283659);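 further: hits raise ABCB1 transcript above the DMSO vehicle baseline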
How it was run: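 Primary human hepatocytes (two donor preparations) dosed daily for two days with chemicals at multiple concentrations, 0.2% DMSO vehicle; harvested 6 h post-dose. ABCB1 mRNA induction quantified by qNPA chemiluminescence; gain-of-signal fitted versus DMSO.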

[11] = read-out: xenobiotic metabolism (CYP1A1), CYP1A1 (gene 1543); experiment: CLD_CYP1A1_6hr: CellzDirect (CLD) Gene Expression Assay for xenobiotic metabolism (CYP1A1) at 6 hours (AID 2283661)
How it was run: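 Primary human hepatocytes from two donors, compound versus 0.2% DMSO vehicle. CYP1A1 mRNA measured 6 h after dosing by quantitative nuclease protection assay with chemiluminescent read-out; induction fitted relative to DMSO, cytotoxicity flagged by microscopy.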

[12] = read-out: xenobiotic metabolism (CYP1A2), CYP1A2 (gene 1544); experiment: CLD_CYP1A2_6hr: CellzDirect (CLD) Gene Expression Assay for xenobiotic metabolism (CYP1A2) at 6 hours (AID 2283663)
How it was run: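 Primary human hepatocytes from two donor preparations, dosed daily with multiple concentrations in 0.2% DMSO and harvested at 6 h. CYP1A2 mRNA induction measured by chemiluminescent qNPA, gain of signal fitted against DMSO; cytotoxicity flagged morphologically.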

[13] = read-out: xenobiotic metabolism (CYP2C9), CYP2C9 (gene 1559); experiment: CLD_CYP2C9_6hr: CellzDirect (CLD) Gene Expression Assay for xenobiotic metabolism (CYP2C9) at 6 hours (AID 2283664)
How it was run: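 Primary human hepatocytes dosed daily with test chemicals at multiple concentrations; harvested at 6 h. CYP2C9 mRNA induction measured by qNPA chemiluminescence. Gain of signal fitted against 0.2% DMSO vehicle; cytotoxicity annotated from phase-contrast morphology.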

[14] = read-out: organic anion transporter (SLCO1B1), SLCO1B1 (gene 10599); experiment: CLD_SLCO1B1_6hr: CellzDirect (CLD) Gene Expression Assay for organic anion transporter (SLCO1B1) at 6 hours (AID 2283668);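 further: active means mRNA induction above DMSO baseline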
How it was run: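 Primary human hepatocytes dosed daily with test chemicals (multiple concentrations) in 0.2% DMSO vehicle; harvested at 6 h. SLCO1B1 mRNA quantified by qNPA chemiluminescence, fitted as gain-of-signal versus DMSO; cytotoxicity from phase-contrast morphology flagged alongside.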

[15] = CLD_ACTIN_24hr: CellzDirect (CLD) Gene Expression Assay for Baseline Control (Actin) at 24 hours (AID 2283670)
How it was run: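 Primary human hepatocytes dosed over multiple concentrations with 0.2% DMSO vehicle; actin mRNA measured at 24 h by qNPA chemiluminescence. Background control endpoint, fitted as gain of signal versus DMSO.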

[16] = read-out: glucuronosyltransferase (UGT1A1), UGT1A1 (gene 54658); experiment: CLD_UGT1A1_6hr: CellzDirect (CLD) Gene Expression Assay for glucuronosyltransferase (UGT1A1) at 6 hours (AID 2283672)
How it was run: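 Primary human hepatocytes from two donor preparations, dosed with fresh solutions in 0.2% DMSO, harvested at 6 h. UGT1A1 mRNA measured by qNPA chemiluminescence; induction fitted upward versus DMSO.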

In the case of `Cc1cc(-c2ccc(N)c(C)c2)ccc1N`, the outcome [1] was “inactive”, the outcome [2] was “inactive” and the outcome [3] was “inactive”. For the same molecule, the outcome [4] was “inactive”.

With `C=CC(=O)NCNC(=O)C=C` the outcome [1] was “inactive”, the outcome [2] was “inactive” and the outcome [3] was “inactive”. For the same molecule, the outcome [4] was “inactive”.

In the case of `CCCCCCOC(=O)c1ccccc1C(=O)OCCCCCC`, the outcome [2] was “inactive” and the outcome [3] was “inactive”.

In the case of `O=S(=O)(O)C(F)(F)C(F)(F)C(F)(F)C(F)(F)C(F)(F)C(F)(F)F`, the outcome [1] was “inactive”, the outcome [2] was “inactive” and the outcome [3] was “inactive”. For the same molecule, the AC50 [4] was 25.9 µM (active).

With `c1ccc(-c2ccccc2)cc1` the outcome [1] was “inactive”, the outcome [2] was “inactive” and the outcome [5] was “inactive”. For the same molecule, the AC50 [6] was 34.5 µM (active) and the outcome [4] was “inactive”.

With `O=NN(c1ccccc1)c1ccccc1` the outcome [1] was “inactive”, the outcome [3] was “inactive” and the outcome [4] was “inactive”.

For `CCOP(=S)(OCC)SCSC(C)(C)C`, the outcome [3] was “inactive”, the AC50 [5] was 8.68 µM (active) and the AC50 [6] was 20.9 µM (active). The outcome [4] was “inactive”.

For `c1cc2ccc3cccc4ccc(c1)c2c34`, the outcome [1] was “inactive”, the outcome [2] was “inactive” and the outcome [3] was “inactive”. For the same molecule, the outcome [4] was “inactive”.

For `Cc1cc(O)ccc1Cl`, the outcome [2] was “inactive”, the outcome [3] was “inactive” and the outcome [4] was “inactive”.

In the case of `ClC(Cl)=C(c1ccc(Cl)cc1)c1ccc(Cl)cc1`, the outcome [1] was “inactive”, the outcome [2] was “inactive” and the outcome [3] was “inactive”. The outcome [4] was “inactive”.

For `Cc1cccc(C)c1N`, the outcome [1] was “inactive”, the outcome [2] was “inactive” and the outcome [4] was “inactive”.

With `Nn1cnnc1` the outcome [1] was “inactive”, the outcome [2] was “inactive” and the outcome [3] was “inactive”. The outcome [4] was “inactive”.

With `CC1=C2C[C@H]3[C@@H](CC=C4C[C@@H](O)CC[C@@]43C)[C@@H]2CC[C@]12O[C@@H]1C[C@H](C)CN[C@H]1[C@H]2C` the outcome [2] was “inactive”, the outcome [3] was “inactive” and the outcome [7] was “inactive”. The outcome [8] was “inactive”, the AC50 [4] was 22.5 µM (active) and the outcome [9] was “inactive”.

For `O=C(NC(=O)c1c(F)cccc1F)Nc1cc(Cl)c(OC(F)(F)C(F)F)c(Cl)c1`, the outcome [2] was “inactive”, the outcome [3] was “inactive” and the AC50 [5] was 20.7 µM (active). The outcome [6] was “inactive” and the outcome [4] was “inactive”.

For `NS(=O)(=O)C(F)(F)C(F)(F)C(F)(F)C(F)(F)C(F)(F)C(F)(F)C(F)(F)C(F)(F)F`, the outcome [2] was “inactive” and the outcome [4] was “inactive”.

In the case of `Clc1ccc(Cl)cc1`, the outcome [2] was “inactive”, the outcome [3] was “inactive” and the outcome [7] was “inactive”. For the same molecule, the outcome [8] was “inactive”, the outcome [4] was “inactive” and the outcome [9] was “inactive”.

With `CCSC(=O)N(CC)C1CCCCC1` the outcome [1] was “inactive”, the outcome [2] was “inactive” and the outcome [10] was “inactive”. For the same molecule, the outcome [11] was “inactive”, the outcome [12] was “inactive” and the outcome [13] was “inactive”. For the same molecule, the outcome [14] was “inactive”, the outcome [15] was “inactive” and the outcome [16] was “inactive”.

In the case of `O=C(O)C(F)(F)C(F)(F)C(F)(F)C(F)(F)C(F)(F)F`, the outcome [1] was “inactive”, the outcome [2] was “inactive” and the outcome [3] was “inactive”. For the same molecule, the outcome [4] was “inactive”.

With `CCOCCOC(C)=O` the outcome [1] was “inactive”, the outcome [2] was “inactive” and the outcome [3] was “inactive”. For the same molecule, the outcome [4] was “inactive”.
